Compound activity from PubChem BioAssay.
A selection: hits, their analogues and other compounds. The true share with any hit is near 2.3%.
Kir21 block = blocks the mouse Kir2.1 inward-rectifier potassium channel | P35561 | B-score at 10 µM | hit rate 0.85% among 310,000 | HEK293-Kir2.1, FluxOR thallium flux fluorescence; stronger effect = lower value;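 active means fluorescence ratio B-score at or below minus 3 SD of library scores, with starting-brightness B-score within 2 SD, cut at about -4.2 in these data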;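 further: channel flux triggered by added potassium and thallium sulfate stimulus; B-score of peak minus minimum fluorescence over baseline after thallium stimulus; more negative B-score means stronger Kir2.1 block with less thallium influx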
Target sequence (P35561 whole entry, looked up): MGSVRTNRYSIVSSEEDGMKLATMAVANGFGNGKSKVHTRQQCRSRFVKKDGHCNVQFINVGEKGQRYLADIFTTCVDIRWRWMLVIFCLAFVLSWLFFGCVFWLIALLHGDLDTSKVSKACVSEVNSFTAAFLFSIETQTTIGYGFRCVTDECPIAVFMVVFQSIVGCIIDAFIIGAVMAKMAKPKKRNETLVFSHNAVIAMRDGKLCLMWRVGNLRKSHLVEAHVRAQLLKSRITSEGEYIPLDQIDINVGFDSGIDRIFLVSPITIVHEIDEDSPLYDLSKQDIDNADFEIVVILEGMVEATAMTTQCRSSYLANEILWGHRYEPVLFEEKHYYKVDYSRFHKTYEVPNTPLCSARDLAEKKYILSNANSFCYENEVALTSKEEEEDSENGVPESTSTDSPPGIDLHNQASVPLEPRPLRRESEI
PfM18AAP inh-1 = PfM18AAP enzyme inhibition | recombinant PfM18AAP, H-Glu-NHMec fluorogenic cleavage | inhibition, % at 7.35 µM | hit rate 1.2% among 290,000 | AID 1822;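 active means inhibition above the campaign mean inhibition over all tested compounds plus 3 SD, cut at about 28% in these data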
Rce1 inhib = blocks yeast Ras-converting enzyme. Q03530. yeast membranes, quenched prenylated peptide cleavage fluorescence. calls only. hit rate 0.27% among 290,000;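 active means fall in fluorescence gain of 50% or more versus controls, with final raw signal at or below 3038400; inconclusive means same 50% fall but final raw signal above 3038400; inactive means fall in fluorescence gain under 50%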
DNA FID counter = displaces DNA intercalator in HCV helicase counter-screen. DNA fluorescent intercalator displacement, fluorescence. inhibition, % at 7.9 µM. hit rate 0.17% among 290,000; in the data active means inhibition above about 37%;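 further: higher means more ethidium bromide displaced from hairpin DNA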
PfM18AAP inh-2 = confirmation of Plasmodium falciparum M18 aspartyl aminopeptidase inhibitors. inhibition, % at 7.35 µM. recombinant PfM18AAP, H-Glu-NHMec fluorogenic cleavage. shares compounds with PfM18AAP inh-1. hit rate 28% among 2,400;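 active means mean inhibition over replicate wells above the hit cutoff set for the earlier primary screen, cut at about 29% in these data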
CTSL1 counter = Cathepsin L (human) inhibition, confirmation | purified cathepsin L1, Z-Leu-Arg-MCA fluorescence | shares compounds with PfM18AAP inh-1 | inhibition, % at 5.96 µM | 2,400 tested, under 10 active | AID 2178;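 active means average inhibition across replicates above the hit cutoff set in the earlier primary screen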
Numbers stand for hits; 0 = inactive; ? = inconclusive; - = no result shown; + = active, no number.

SMILES	Kir21 block	PfM18AAP inh-1	Rce1 inhib	DNA FID counter	PfM18AAP inh-2	CTSL1 counter
COc1ccc(/C=C(\C#N)C(=O)c2cccn2C)cc1	0	0	0	0	-	-
Cc1ccc(-c2nnc(N)s2)cc1	0	0	0	0	-	-
Nc1c(S(=O)(=O)c2cccc(Cl)c2)c2nc3ccccc3nc2n1/N=C/c1ccc(O)c(O)c1	0	44	0	0	0	0
COc1ccc(/C=N/Nc2nnc(C)n2N)cc1OC(C)=O	0	34	0	0	0	0
COC(=O)Cc1sc(-c2ccccn2)nc1-c1ccccc1	0	33	0	0	0	0
Cc1ccc(C(C)C)cc1OCC(=O)Nc1ccc(N2CCCCC2)cc1	0	-	0	-	-	-
CC1(C)c2[nH]c3ccccc3c2C[C@H]2C(=O)N(Cc3ccc(F)cc3)C(=O)N21	0	-	0	-	-	-
COc1ccc(CCNCC(O)COc2cccc(Br)c2)cc1OC (configuration not stated)	0	0	0	0	-	-
CC(C)(C)C1CCC(=NNc2ncc(C(F)(F)F)cc2Cl)CC1 (configuration not stated)	0	33	0	0	0	0
C=CCNC(=S)NNc1nc(N2CCCC2)nc(N2CCCC2)n1	0	54	0	0	0	0
Cc1ccc(NC(=O)NNC(=O)c2cccs2)cc1	0	50.8	0	0	0	0
CC(=O)c1ccc(NC(=O)CSc2n[nH]c(-c3cccnc3)n2)cc1	0	0	0	0	-	-
O=C(CSc1nnc(-c2ccccc2)o1)Nn1cnnc1	0	72	0	0	73	0
NS(=O)(=O)c1ccc(-c2ccc(/C=C3\NC(=S)NC3=O)o2)cc1	0	37.4	0	0	0	0
CN(Cc1c(C(=O)N/N=C/c2ccc(O)cc2)nnn1-c1nonc1N)c1ccccc1	0	0	0	0	-	-
N#C/C(Cn1c[n+](NC(=O)Nc2ccccc2)cn1)=N/O	0	47	0	0	0	0
COc1ccc(CNCc2cc3c(cc2[N+](=O)[O-])OCO3)cc1	0	38	0	0	0	0
S=C(Nc1ccccn1)c1ccccn1	0	36.4	0	0	0	0
CN(NC(=S)Nc1ccc(OC(F)F)cc1)C(=S)Nc1ccc(OC(F)F)cc1	0	0	0	0	-	-
O=C(CSc1ncn[nH]1)c1ccccc1	0	42	0	0	53	0
CC(C)(C)C(=O)Cn1ncc(Br)c(Br)c1=O	0	0	0	0	-	-
NC(=NC1CCCCC1)NS(=O)(=O)c1ccccc1	0	0	0	0	-	-
CCN1CCN(C(=O)C(C)Nc2ccc(OC)cc2OC)CC1 (configuration not stated)	0	0	0	0	-	-
CCOC(=O)/C(=C/C=C1\Sc2cc(C)c(C)cc2N1CC)C(C)=O	0	0	0	0	-	-
NS(=O)(=O)c1ccc(CCNCc2cc(Cl)ccc2OCc2ccccc2)cc1	0	0	0	0	-	-
SMILES	Kir21 block	PfM18AAP inh-1	Rce1 inhib	DNA FID counter	PfM18AAP inh-2	CTSL1 counter
Cc1ccc(N2C(=O)c3ccccc3C2=O)nc1	0	0	0	0	-	-
COc1ccccc1N1CCN(C(=O)c2ccc(Cl)c(S(=O)(=O)N3CCOCC3)c2)CC1	0	0	0	0	-	-
Cc1ccc2c(c1)N(CC(=O)NCc1cccnc1)C(=O)CO2	0	81	0	0	0	0
Cc1oc2cc3oc(=O)cc(C)c3cc2c1C	0	0	0	0	-	-
CC(=O)/C(=N/Nc1cccc(C)c1)N1CCOCC1	0	42	0	0	0	27
Cc1ccc(Cl)c(OCC(=O)Nc2cc(S(=O)(=O)N3CCOCC3)ccc2N2CCCC2)c1	0	0	0	0	-	-
O=C(N/N=C/c1ccc(O)c(O)c1)c1ccc(CSc2cccc3cccnc23)cc1	0	57	0	0	49	0
CCOC(=O)C1(Cc2cccc(Cl)c2)CCCN(C(=O)C(C)(C)C)C1 (configuration not stated)	0	0	0	0	-	-
CCOC(=O)c1ccc(-n2c(N)c(C(=O)NCc3ccco3)sc2=S)cc1	0	0	0	0	-	-
COCCCNCCCOc1ccc(Cl)cc1Br	0	0	0	0	-	-
Cc1ccc(O)c(CNc2nc3ccccc3n2C(C)C)c1	0	0	0	0	-	-
Cc1ccc(NC(=O)NNC(=O)c2ccccc2)cc1	0	0	0	0	-	-
CC(C)C(NS(=O)(=O)c1cccc2nsnc12)C(=O)N1CCCCC1 (configuration not stated)	0	0	0	0	-	-
COc1ccc(N=c2ssnc2Cl)cc1	0	0	0	0	-	-
CC1CCC(C(C)C)C2=C1C(C#N)(C#N)C(C#N)(C#N)C(c1ccccc1)N2 (configuration not stated)	0	36	0	0	0	0
CCN1/C(=C/c2cc[n+](CCCS(=O)(=O)[O-])c3ccccc23)Sc2ccccc21	0	33	0	0	0	0
CC1=C(C(=O)O)N2C(=O)C(NC(=O)c3ccccc3Cl)C2SC1 (configuration not stated)	0	34	0	0	0	0
O=C(NNc1nc2c(F)cc(F)cc2s1)C1=COCCO1	0	32.8	0	0	0	0
CNC(=S)NNC(=O)c1cccs1	0	37.8	0	0	0	0
COc1ccc(-[n+]2c(C)cc(/C=C3\Sc4ccccc4N3C)cc2C)cc1	0	45	0	0	0	0
Cc1ccc(CNC(=O)NC23CC4CC(CC(C4)C2)C3)cc1	0	0	0	0	-	-
COC(=O)COc1ccc(C)cc1-n1nc2ccccc2n1	0	38	0	0	0	0
COc1cccc(-c2nc(CS(=O)(=O)CC(=O)NC3CCCCC3C)c(C)o2)c1 (configuration not stated)	0	0	0	0	-	-
O=C(NNC(=S)NC(=O)c1cccnc1)c1ccc(Cl)cc1	0	39	0	0	0	0
Cc1sc2ccccc2[n+]1CC(=O)c1ccccc1	0	52	0	0	0	0
SMILES	Kir21 block	PfM18AAP inh-1	Rce1 inhib	DNA FID counter	PfM18AAP inh-2	CTSL1 counter
Cc1nnc(N/N=C/c2ccc(Br)cc2)n1N	0	48	0	0	0	0
CN1CCN(NC(=O)CN2C(=O)S/C(=C\c3c(Cl)cccc3Cl)C2=O)CC1	0	42	0	0	0	0
CCCc1nc(SCC(=O)N2CCCCCC2)c2c(=O)n(C)c(=O)n(C)c2n1	0	0	0	0	-	-
CC(=O)Nc1ccc(NC(=O)CSc2nnc(-c3cccnc3)o2)cc1	0	-	0	-	-	-
O=C(CNC(=O)c1ccc(Br)cc1)OCC(=O)c1ccccc1	0	0	0	0	-	-
OC1COC(OCC2OC(OCc3ccccc3)C(O)C(O)C2O)C(O)C1O (configuration not stated)	0	35	0	0	0	0
O=c1cc(-c2ccc(O)c(O)c2)oc2c(C3O[C@H](CO)[C@@H](O)[C@H](O)[C@H]3O)c(O)cc(O)c12 (some centres not stated)	0	68	0	0	45	0
COc1cccc(OC)c1OCCNC(C)(C)C	0	0	-	0	-	-
CC1=CC(C)(C)N(C(=O)CSc2ncn[nH]2)c2ccc(C)cc21	0	56	0	0	0	0
CN(C)S(=O)(=O)c1ccc(Cl)c(C(=O)Nc2cccc3ncccc23)c1	0	0	-	0	-	-
CC1(C)Cc2c(c(N3CCOCC3)nc3sc(C(=O)Nc4cccc(Cl)c4)c(N)c23)CO1	0	41	0	0	0	0
CC(=O)c1ccc(NC(=O)c2ccccc2-c2ccccc2C(=O)O)cc1	0	0	0	0	-	-
CCOc1ccccc1N1CC(C(=O)N(Cc2nnc(-c3ccccc3Cl)o2)C2CC2)CC1=O (configuration not stated)	0	-	0	-	-	-
